In all, about 420,000 compounds went through this assay and about 50,000 (12%) were called active. About 26% were inconclusive and are not listed. Calls follow the shape of the dose curve; as a rule, active = well fitted inhibition curve with a large enough effect; inconclusive = small, poorly fitted or top-dose-only effect; inactive = flat fitted curve, though single readings scatter. This excerpt belongs to a sample that is enriched for actives.
Assay: qHTS for Inhibitors of human tyrosyl-DNA phosphodiesterase 1 (TDP1): qHTS in cells in presence of CPT; also: nearly all actives have a fitted effect of over 55% in size
Conditions: chicken DT40 Tdp1-/-;hTDP1 cells + 20 nM CPT, ATP luminescence, 48 h; series mostly up to 46.2 µM; activity change, negative = growth inhibition: at the top concentration
How it was run: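 Cell growth measured by CellTiter-Glo luminescence after a minimum 48 h, 37 C compound exposure with 20 nM CPT in Tdp1-knockout DT40 cells stably expressing hTDP1, seeded 400/well; qHTS titration format.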
% is scaled to controls: 0 for no effect and ±100 for the full control effect; potency is read from the fitted curve at half-maximal effect.

Compound | activity change, negative = growth inhibition | Potency
COc1cc(OC)c2c(-c3cccc(-c4cccc(N)c4)c3)cc(=O)oc2c1 | – | 4.61 µM (active)
COc1ccc(C(=O)OCc2cc(=O)n3ccsc3n2)cc1F | 11.4% (inactive) | –
CC1CCN(c2oc(-c3ccccc3F)nc2C#N)CC1 | – | 16.4 µM (active)
CCCC(C)C(=O)OCC(=O)Nc1c(Br)cc(C)cc1Br (configuration not stated) | 3.63% (inactive) | –
O=C(Nc1nnc(-c2ccccc2F)s1)c1ccccc1F | 8.72% (inactive) | –
CCC(c1nnnn1C1CCCC1)N(Cc1cccs1)Cc1cc2cccc(C)c2[nH]c1=O (configuration not stated) | – | 20.6 µM (active)
COc1ccc(OCC(=O)NNC(=O)C2CCC2)cc1 | -23.6% (inactive) | –
CC1(C)CC(=O)C=C(c2ccccc2CO)C1=O | -22% (inactive) | –
Cc1noc(NS(=O)(=O)c2ccc(NC(=O)c3oc4ccc(F)cc4c3C)cc2)c1C | -14.1% (inactive) | –
COc1ccc(OCCCC(=O)OC(C)C(=O)Nc2ccccc2[N+](=O)[O-])cc1 (configuration not stated) | 4.09% (inactive) | –
Cc1nc(-c2ccc(F)cc2)c(CC(=O)Nc2cccc(S(=O)(=O)N3CCOCC3)c2)s1 | -26.3% (inactive) | –
CCCC(=O)N1CCC1(C)C(=O)Nc1ccc(-n2cncn2)cc1 (configuration not stated) | -0.867% (inactive) | –
CCCc1cc(C(=O)Nc2ccc(Cl)cn2)cs1 | 0.0898% (inactive) | –
O=C(OCC(=O)c1cccs1)c1ccc([N+](=O)[O-])o1 | 7.59% (inactive) | –
CCc1ccc(NC(=O)CCNS(=O)(=O)c2cccs2)cc1 | -1.58% (inactive) | –
COC(=O)c1cc(NC(=O)CCS(=O)(=O)c2cc(Br)cc3c2N(C(=O)C2CC2)CC3)cc(C(=O)OC)c1 | -2.75% (inactive) | –

Compound | activity change, negative = growth inhibition | Potency
COc1cccc(C(=O)Nc2cc3c(cc2Br)OCCCO3)c1 | -23% (inactive) | –
COc1cccc(C(O)c2nc3ccccc3n2C)c1 (configuration not stated) | -2.32% (inactive) | –
CCOC(=O)c1cnc2c(C)cc(Cl)cc2c1NCCc1ccc(OC)c(OC)c1 | -26.6% (inactive) | –
O=C(CCn1c(=S)[nH]c2ccccc2c1=O)NCCCN1CCCC1=O | 4.25% (inactive) | –
CCOc1ccccc1Nc1ccc2nonc2c1[N+](=O)[O-] | -12.2% (inactive) | –
O=C(CCC(=O)n1ncc2ccccc21)NCc1ccccc1Cl | -1.16% (inactive) | –
CCOc1ccc(-c2cc3nc(C4CCN(C(=O)OC(C)(C)C)CC4)c(C(=O)Nc4ccc(C(=O)OC)cc4)cn3n2)cc1 | -25.1% (inactive) | –
CCN1CCCC1CNC(=O)c1ccc2c(c1)NC(=O)/C(=C\c1ccccc1F)S2 (configuration not stated) | – | 18.4 µM (active)
Cc1nnc(NC(=O)CSc2nccn2-c2cccc(C)c2C)s1 | – | 4.61 µM (active)
Cc1cc(C)cc(N(CC(=O)NC2CCCC2)C(=O)CCC(=O)Nc2nccs2)c1 | 0.0142% (inactive) | –
CC(=O)N/C(=C/c1ccc(OC(F)F)cc1)C(=O)O | 6.08% (inactive) | –
CC(C)CC(=O)N/C(N)=N/c1nc2ccccc2s1 | – | 23.1 µM (active)
O=C(c1ccc(Oc2ccc(Cl)cc2)c([N+](=O)[O-])c1)N1CCCC1 | – | 13 µM (active)
O=c1[nH]c(N2CCOCC2)nc2ccccc12 | -13% (inactive) | –
CC(=O)N1CCN(Cc2cc(=O)oc3cc(C)ccc23)CC1 | 0.374% (inactive) | –
COc1ccc(OCC(=O)NCCS(=O)(=O)N2CCN(c3ccc(F)cc3)CC2)cc1 | -11.2% (inactive) | –
